Assay outcomes from PubChem.
An excerpt weighted towards active compounds, which were near 6% of everything screened.
D3 ag – qHTS of D3 Dopamine Receptor Agonist: qHTS. D3R DiscoveRx beta-arrestin cells, luminescence, 90 min. D(3) dopamine receptor (Homo sapiens), P35462. AID 652048, 2013. 410,000 tested, 0.58% active. max activation, %; in the data active means max activation above about 30%; further: 0% is about no effect
Target sequence (P35462 whole entry, looked up): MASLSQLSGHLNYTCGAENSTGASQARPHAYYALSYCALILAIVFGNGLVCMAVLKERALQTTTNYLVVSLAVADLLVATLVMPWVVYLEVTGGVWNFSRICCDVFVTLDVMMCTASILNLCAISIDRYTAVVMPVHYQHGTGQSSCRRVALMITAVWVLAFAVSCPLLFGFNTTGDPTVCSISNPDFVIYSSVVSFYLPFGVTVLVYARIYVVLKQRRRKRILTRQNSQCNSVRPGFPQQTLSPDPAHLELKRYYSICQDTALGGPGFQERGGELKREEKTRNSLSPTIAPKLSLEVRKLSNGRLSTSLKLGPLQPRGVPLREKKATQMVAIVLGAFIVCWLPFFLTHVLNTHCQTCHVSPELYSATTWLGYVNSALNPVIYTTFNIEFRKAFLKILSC
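Cells at 1500/well, incubated overnight, then treated with pinned compounds (dopamine as control) for 90 min at 37 degrees C. DiscoveRx reagent added for 30 - 60 minutes at room temperature; luminescence read.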
D1 agonist – Allosteric Agonists of the Human D1 Dopamine Receptor: qHTS; D(1A) dopamine receptor (Homo sapiens), P21728; HEK293 T-REx D1 cells, calcium flux, agonist mode; activation, % at 2 µM; 360,000 tested, 1% active; AID 504660, 2011; in the data active means activation above about 30%; further: 0% is about no effect
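Inducible HEK293 T-REx D1 cells, force-coupled to calcium signalling, were plated at 4000 cells/well with tetracycline and held overnight at 30 C. After no-wash calcium dye loading, compound-evoked calcium rise over 180 s flagged agonists.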
D1 potentiator – Potentiators of Human D1 Dopamine Receptor: qHTS; HEK293 TREx D1 cells, calcium flux, dopamine EC20 potentiation; AID 504651, 2011; potentiation, % at 10 µM; 360,000 tested, 0.036% active; D(1A) dopamine receptor (Homo sapiens), P21728; in the data active means potentiation above about 30%; further: 0% is about no effect
DRD3 antagonist – qHTS of D3 Dopamine Receptor Antagonist: qHTS; D(3) dopamine receptor (Homo sapiens), P35462; D3R cells, DiscoveRx beta-arrestin luminescence, antagonist mode; stronger effect = lower value; max response, negative = inhibition, %; 360,000 tested, 2.5% active; in the data active means max response below about -50%; inconclusive means no clear call, values can overlap the other calls; further: on the % scale 0 is the no-effect control and ±100 the full control effect
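Cells expressing the human receptor were seeded at 1500 cells/well, incubated overnight at 37 degrees C in 5% CO2, then exposed to library compounds with dopamine controls for 90 minutes at 37 degrees C before luminescent detection.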
D1 antag – Antagonist of Human D 1 Dopamine Receptor: qHTS; D(1A) dopamine receptor (Homo sapiens), P21728; HEK293 TREx D1 cells, calcium flux, dopamine EC80; stronger effect = lower value; 360,000 tested, 3.2% active; activity change, negative = inhibition, % at 10 µM; AID 504652, 2011; in the data active means activity change below about -30%; further: on the % scale 0 is the no-effect control and ±100 the full control effect
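Antagonism measured as reduced calcium response to an EC80 dopamine addition following 180 s compound pre-read; cells were inducible HEK293 Trex D1 plated overnight at 30 C, read kinetically at 1 cycle/sec.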
* = called active by the depositor; ? = inconclusive; / = no result shown; ! = not active in a repeat.

SMILES	D3 ag	D1 agonist	D1 potentiator	DRD3 antagonist	D1 antag
CC(C)(CN1CCCC1)NS(=O)(=O)c1ccc(Cl)cc1	-13	8	2	0	-6
COc1ccccc1C1CCN(c2ccc(CO)cc2[N+](=O)[O-])CC1	-9	5	-3	?	-17
Cc1ccc(Nc2nc(-c3c(C)nc4ccccn34)cs2)cc1	7	2	-6	13	-48*
COc1ccccc1CNc1nc2ccccc2n1CCN1CCCCC1	-6	11	5	?	-35*
COC(=O)N/N=C/c1cc(Br)ccc1O	16	-1	5	8	6
CCC(=O)NNc1nc2c(F)cc(F)cc2s1	2	4	-2	23	-35*
Cc1nn(C(C)(C)C)c(OC(=O)c2cccc(F)c2)c1Sc1ccccc1	-16	5	2	/	-1
COC(=O)CC(=O)CSc1nc2cc(C(=O)NC(C)C)ccc2c(=O)n1CCc1ccccc1	6	3	-6	/	-20
CCc1ccc2c(CN3CCC(C(=O)OC)CC3)cc(=O)oc2c1	100*	2	0	50	7
Cc1cc(C)c(NC(=O)COC(=O)Cn2nc(-c3ccccc3)oc2=O)c(C)c1	-6	/	/	-55*	/
Nc1sc(-c2ccccc2)n[n+]1Cc1cccc2cccnc12	3	16	-8	1	-43*
COc1ccc(NC(=O)Cn2c(=O)n(CC3CCCO3)c(=O)c3ccccc32)cc1 (stereo unspecified)	10	-2	-1	/	-2
CCN(CC)S(=O)(=O)c1ccc2c(c1)c(=O)c(C(=O)N1CCN(c3ccc(F)cc3)CC1)cn2C	-20	3	0	/	-3
CCN(CC)S(=O)(=O)c1ccc2c(c1)C(=NO)c1cc(S(=O)(=O)N(CC)CC)ccc1-2	-11	3	-2	-80*	11
COc1ccc(-c2cc(C)nc(SCc3cccc(C(=O)O)c3)n2)cc1	-8	4	-3	13	-13
Cn1nnnc1Sc1ncnc2scc(-c3ccc4c(=O)ccoc4c3)c12	/	1	8	/	22
Clc1ccc(OCCCN2CCCCC2)c(Br)c1	-10	14	-18	-68*	-62*
CCOC(=O)C1C(=O)NC(N2CCN(Cc3ccccc3)CC2)=NC1c1ccco1 (stereo unspecified)	-1	1	-1	5	-36*
Cc1cc2cc(C(c3nnnn3C3CCCC3)N(Cc3cccnc3)Cc3ccco3)c(=O)[nH]c2cc1C (stereo unspecified)	-7	3	0	-25	-39*
COC(=O)Cn1c(=O)c2c(nc3n2CCN3c2ccc(F)cc2)n(C)c1=O	6	0	-1	/	8
CCOC(=O)C1CCN(C(=O)CS(=O)(=O)Cc2nc(-c3ccccc3Cl)oc2C)CC1	2	9	-10	11	-40*
Cc1cccc(NC(=O)COC(=O)c2cccs2)c1C	-2	2	-7	4	-13
CCN(Cc1ccccc1)S(=O)(=O)c1ccc(N2CCCCS2(=O)=O)cc1	-8	12	1	/	-31*
Cc1ccccc1-n1nc(CO)c(C(=O)NCc2cccnc2)n1	2	-1	-1	/	-22
O=C(Nc1nc2ccccc2n1Cc1ccc(Cl)cc1)c1ccco1	-2	0	-4	-60*	-20
SMILES	D3 ag	D1 agonist	D1 potentiator	DRD3 antagonist	D1 antag
CCOC(=O)C(C)Sc1nnc2cc(C)c3ccccc3n12 (stereo unspecified)	7	0	2	/	10
O=C1CSC(=S)N1c1cccc(Br)c1	-8	3	-16	5	-83*
Cc1cccc(NC(=O)Cn2c(=O)n(Cc3ccc4c(c3)OCO4)c(=O)c3ccccc32)c1	1	5	1	/	-2
CN(C)c1ccc(C2C=C(c3ccc(Cl)cc3OC(F)F)Nc3ncnn32)cc1 (stereo unspecified)	-10	41*	-7	-18	5
Fc1ccc(Nc2nc(SCc3cccc(F)c3)nc3ccccc23)cc1	11	11	-5	/	-15
Cc1cc(NC(=O)Nc2cccc(Cl)c2)no1	1	/	/	-3	/
COc1ccc(NC(=O)CCC(=O)c2cccs2)cc1Cl	-6	2	0	0	-3
CCN(CC)c1ccc(/C=C2\C(=O)c3ccc(C(=O)O)cc3C2=O)cc1	-10	354*	9	-27	-8
COC(=O)c1ccc2nc(-c3cccc(Br)c3)c(Cc3ccsc3)n2c1	1	/	/	7	/
CCCCCCN(C(=O)CCCCCN1C(=O)NC(c2ccc(C(C)(C)C)cc2)C(C(=O)OCc2ccccc2)=C1C)C(C(=O)NCCCC)c1ccc(OCC(=O)OC)c(C(=O)OC)c1 (stereo unspecified)	/	17	-5	/	-13
COc1[nH]c2ccc(F)cc2c1C(=O)OCC1CCN(CCNS(C)(=O)=O)CC1	-74	/	/	-55*	/
c1cncc(-c2nc(NCCCn3ccnc3)c3ccccc3n2)c1	4	0	1	10	-38*
O=[N+]([O-])c1ccc(NN=C(Oc2ccccc2)c2ccc([N+](=O)[O-])cc2)cc1	-4	/	/	-5	/
COc1cccc(C(NC(C)=O)c2nc(-c3cccc4cccnc34)cs2)c1 (stereo unspecified)	57*	/	/	-14	/
Cc1cc(-c2ccc(C)c(S(=O)(=O)Nc3cccc(C)n3)c2)on1	9	0	2	/	-44*
O=C(Nc1ncccc1Cl)C1COc2ccccc2O1 (stereo unspecified)	-16	47*	-7	-26	9
CN(C)CCC1(c2ccccc2)CCN(C)C1=O (stereo unspecified)	-2	/	/	?	/
Cc1ccc(/C=C2\Oc3c(ccc(O)c3CN3CCN(C)CC3)C2=O)cc1	-5	40*	4	-11	3
C=N[C@@H](C(=O)N[C@@H]1C(=O)N2[C@@H]1SC(C)(C)[C@@H]2C(=O)O)c1ccccc1	-6	/	/	/	/
O=C(COc1ccc(C(=O)c2ccccc2)cc1)NC1CCCCCC1	5	12	-1	31	-19
COc1ccc(-c2nc(-c3ccc(NC(=O)c4ccncc4)cc3)no2)cc1OC	50*	1	1	70	-23
Nc1ncc(S(=O)(=O)c2ccc([N+](=O)[O-])cc2)s1	21	/	/	-5	/
COc1cc(-c2cc3nc(NCc4ccco4)ccn3n2)cc(OC)c1OC	6	/	/	-75*	/
